# From PubChem BioAssay (NCI)
# The panel holds about 83,000 compounds, 20% with a hit somewhere; the sample as a whole holds those more often.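 Percent growth is the endpoint: 0 to 100 indicates growth inhibition (40 means 60% inhibition), 0 means no net growth, and negative values indicate cell death.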 A number with no mark means an inactive call. Active and inactive are the calls of the source. The calls were made as follows: active = growth percent below 10; inactive = the rest.
# Tested on: HCT-15 colon
# Experiment: NCI-60 one-dose screen, 48 h (100 = growth as untreated, 0 = no growth, -100 = all killed)
# Settings: 10 µM unless noted
row,SMILES,growth
1,CCSc1oc(-c2ccccc2)nc1[P+](c1ccccc1)(c1ccccc1)c1ccccc1,6.09% (active)
2,O=S(=O)(Nc1cc(F)cc(Cl)c1)c1ccc(-c2cnc(C3CC3)o2)cc1,25.4%
3,COc1cc2oc(-c3cccc(NC(=O)c4ccccc4)c3)cc(=O)c2c(OC)c1OC,65.2%

# Tested on: HT29 colon
# Experiment: as above
# Settings: 10 µM unless noted
row,SMILES,growth
1,O=C1Nc2ccccc2/C1=C/c1cccn1CCCCn1c2ccccc2c(=O)c2ccccc21,89.1%
2,O=C1/C(=C/c2ccccc2Br)COc2ccc(O)cc21,48.8%
3,O=S(=O)(Nc1ccc(Cl)c(C(F)(F)F)c1)c1ccc(-c2cnc(C3CC3)o2)cc1,5.34% (active)
4,Cc1cc(=O)oc2cc(OCc3nn4c(Nc5nc6ccccc6s5)c(-c5ccccc5)nc4s3)ccc12,102%
5,COC(=O)c1c(C)c2n(c1C)C(=O)C(c1ccccc1)=C2,87.1%
6,C#CCOC(=O)/C=C/c1cn(-c2ccccc2)nc1-c1ccc(OC)cc1,83.2%
7,Cc1c2cnccc2c(C)c2c1c1cc(C#N)ccc1n2C,-18.9% (active)
8,COC(=O)c1cc(N=C2NC(=O)/C(=C/C=C/c3ccccc3)S2)ccc1O,10.7%
9,Cc1ccc2c(Cn3cc(CSc4nc5ccccc5o4)nn3)cc(=O)oc2c1,108%
10,O=C(CSc1nnc(-c2cnccn2)n1-c1ccccc1)c1ccc(Cl)cc1,94.7%
11,NS(=O)(=O)c1ccccc1NC(=O)Nc1nc2ccccc2s1,98.2%
12,CCOC(=O)C1=C(N)Oc2c(sc3c(F)cccc23)C1c1ccc(O)cc1 (stereo not drawn),30.7%
13,COc1ccc(/C=C/C(=O)c2ccc(Nc3ccnc4cc(Cl)ccc34)cc2)cc1,45%
14,Cc1cc(S(=O)(=O)/N=C(\N)n2nc(C)c(C)c2C)c(SCc2ccccc2)cc1Cl,63.7%
15,COc1ccc(/C=C(\C#N)n2nnc3cc(Cl)ccc32)cc1,2.07% (active)
16,CSc1nnc(-c2cc3c([nH]c4ccccc43)c(-c3cccc(O)c3)n2)n1-c1ccccc1,41.3%
17,O=C(O)c1ccc(-n2cc(/C=N/Nc3ccccc3)c(-c3ccc(F)cc3F)n2)cc1,90.5%
18,O=C(/C=C/c1cccc(Cl)c1)c1ccc(Nc2nc(Nc3ccc(F)cc3)nc(Nc3ccc(Cl)cc3)n2)cc1,108%
19,NC(=O)c1cccc(-n2ccc3cc(NC(=O)c4ccc(N5CCOCC5)c(C(F)(F)F)c4)ccc32)n1,14.3%
20,CCn1cc(C(=O)NNC(=S)Nc2ccc(C)cc2)c(=O)c2ccc(C)nc21,97.5%

row,SMILES,growth
1,CC(C)(Sc1cc(C(C)(C)C)c(OC(=O)CCCC(=O)O)c(C(C)(C)C)c1)Sc1cc(C(C)(C)C)c(OC(=O)CCCC(=O)O)c(C(C)(C)C)c1,26.9%
2,O=C(O)c1cn(C2CC2)c2cc(N3CCN(C(=O)N(c4ccccc4)c4nc(-c5ccccc5)cs4)CC3)c(F)cc2c1=O,4.23% (active)
3,Cc1cccc(/C=C/c2c(C(=O)/C=C/c3ccccc3)c(C)nc3ccccc23)c1,-24.2% (active)
4,O=C(CSc1oc(-c2ccccc2)nc1S(=O)(=O)c1ccccc1)Nc1ccc(F)cc1,91.7%
5,O=C(/C=C/c1ccccc1)Nc1ncc(Cc2ccccc2Cl)s1,6.09% (active)
6,O=C(Nc1cccc(Cl)c1)Nc1cccc(Cn2c(=O)[nH]c3ccc(Oc4ncccn4)cc3c2=O)c1,38.8%
7,Cc1ccc2c(c1)=C/C(=C\c1cc(-c3ccccc3)oc1O)C(=O)N=2,108%
8,c1ccc(Cn2cc3c(c2)-c2oncc2CC3)cc1,7.96% (active)
9,CCN(CC)c1ccc(\C=N/N=C(N)/C(N)=N\N=C/c2ccc(N(CC)CC)cc2)cc1,99.2%
10,Nc1ncc(-c2ccc3ncnc(Nc4cccc(Cl)c4)c3c2)cn1,40%
11,c1ccc([P+](c2ccccc2)(c2ccccc2)c2ccc3c4ccc([P+](c5ccccc5)(c5ccccc5)c5ccccc5)c5cccc(c6cccc2c63)c54)cc1,8.41% (active)
12,Cc1ccc(NC(=O)Cn2cc(CN3CCN(c4ccnc5cc(Cl)ccc45)CC3)nn2)cc1,105%
13,O=C(Nc1nc(-c2ccc(Cl)cc2)nc2c1sc(=S)n2-c1ccccc1)C(F)(F)F,17.5%
14,COCCn1cc(-c2csc(-c3cn(C)c4ccc(Br)cc34)n2)c2cccnc21,26%
15,C#CCOc1ccc2ncnc(Nc3ccc(NC(=O)C=C)cc3)c2c1,-34.9% (active)
16,Cn1cc(-c2csc(-c3c[nH]c4ccc(Br)cc34)n2)c2ccnc(Cl)c21,20.8%
17,Nc1ncnc2c1c(-c1cccc(Cl)c1)nn2CC(=O)N1CCOCC1,99.7%
18,CCSc1oc(-c2ccccc2)nc1[P+](c1ccccc1)(c1ccccc1)c1ccccc1,1.21% (active)
19,O=S(=O)(Nc1cc(F)cc(Cl)c1)c1ccc(-c2cnc(C3CC3)o2)cc1,4.89% (active)
20,COc1cc2oc(-c3cccc(NC(=O)c4ccccc4)c3)cc(=O)c2c(OC)c1OC,77.1%
